A selection: hits, their analogues and other compounds. The true share with any hit is near 7%.
GRIN3A LBD mod = NR3A (human) ligand-binding domain modulation; NR3A LBD differential scanning fluorimetry, Tm shift; 0% = protein alone, 100% = glycine-bound protein; Tm shift relative to glycine control, % at 25 µM; hit rate 2.5% among 340,000; AID 1259313;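 active = melting temperature shift of at least 10% of the positive control shift, at one fixed dose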
ADAM10 inh = inhibitors of human ADAM10. O14672. recombinant ADAM10, EDANS/DABCYL FRET peptide cleavage, 3 h. inhibition, % at 7 µM. hit rate 0.62% among 370,000. AID 720582;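 active = inhibition above a per-campaign cutoff equal to the mean of compounds falling between control-based bounds plus 3 SD, cut at about 20% in these data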;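 also: 0% = DMSO wells while the 100% control is not disclosed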
AHR act = activates the human aryl hydrocarbon receptor. P35869. AHR-responsive luciferase reporter cells, luminescence. activation, % at 5 µM. hit rate 2.5% among 320,000. AID 2796; in the data active = activation above about 47%;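 also: 0% = vehicle wells and 100% = reference agonist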
KLK7 zymogen act = activators of human kallikrein-7 zymogen; P49862; purified proKLK7, EDANS-DABCYL substrate fluorescence; 100% is mature enzyme control, 0% vehicle; activation, % at 7 µM; hit rate 0.9% among 370,000;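 active = activation above the mean of all tested compounds plus 3 SD, computed per campaign excluding outliers beyond control limits, cut at about 13% in these data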
ADAM17 inh = inhibits human ADAM17 | P78536 | recombinant ADAM17, EDANS/DABCYL FRET peptide cleavage | inhibition, % at 6.95 µM | hit rate 0.83% among 370,000;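 active = inhibition above the mean of compounds lying between control limits plus 3 SD, set per campaign, cut at about 8.5% in these data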;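 also: 0% = DMSO-only wells as the low control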
Target sequence (P78536 215-824 limits assumed): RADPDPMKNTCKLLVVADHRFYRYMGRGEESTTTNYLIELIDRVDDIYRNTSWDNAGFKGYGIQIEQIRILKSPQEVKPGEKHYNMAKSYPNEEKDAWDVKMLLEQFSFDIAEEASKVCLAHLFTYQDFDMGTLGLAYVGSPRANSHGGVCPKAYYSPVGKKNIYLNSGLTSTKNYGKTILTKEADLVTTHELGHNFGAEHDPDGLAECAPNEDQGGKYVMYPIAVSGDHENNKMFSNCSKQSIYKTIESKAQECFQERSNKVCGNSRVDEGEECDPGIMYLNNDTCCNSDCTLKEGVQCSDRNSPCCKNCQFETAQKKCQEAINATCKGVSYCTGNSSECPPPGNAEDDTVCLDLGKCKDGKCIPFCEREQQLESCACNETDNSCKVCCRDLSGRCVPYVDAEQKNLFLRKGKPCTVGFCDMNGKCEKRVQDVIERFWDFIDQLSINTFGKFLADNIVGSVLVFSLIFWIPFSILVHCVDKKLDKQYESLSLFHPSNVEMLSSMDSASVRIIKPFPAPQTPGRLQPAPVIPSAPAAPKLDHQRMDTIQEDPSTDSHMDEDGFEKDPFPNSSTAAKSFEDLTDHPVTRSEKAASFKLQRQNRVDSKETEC
rCAG RNA binder = r(CAG) repeat RNA binding | TO-PRO-1 dye displacement fluorescence | inhibition, % at 3 µM | hit rate 1.3% among 370,000 | AID 651821;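 active = inhibition above the plate cutoff, the mean of all test compounds on that plate plus 3 SD, cut at about 35% in these data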;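 also: 0% = DMSO alone and 100% = 100 µM mitoxantrone as full dye displacement; higher means more dye released from RNA so lower well fluorescence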
proKLK7 act conf = confirmation of human kallikrein-7 zymogen activators | hit rate 68% among 3,200 | shares compounds with KLK7 zymogen act | purified proKLK7, EDANS-DABCYL substrate fluorescence; scaled: vehicle 0, mature enzyme 100 | activation, % at 7 µM;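 active = activation, as change over the incubation, above the mean of all tested compounds plus 3 SD, cut at about 13% in these data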
EDANS-DABCYL int = optically interferes with EDANS-DABCYL signal, flagging KLK7 hits | hit rate 80% among 3,200 | AID 686952 | EDANS-DABCYL substrate fluorescence interference, no enzyme, 4 h; solvent 0%, active enzyme control 100% | shares compounds with KLK7 zymogen act | activation, % at 7 µM;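 active = activation above the all-compound mean plus 3 SD, ignoring values outside control-based bounds, cut at about 4.8% in these data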;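 also: value is the 4 h activation minus the activation read at time zero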
EDANS interf = EDANS fluorescence interference in dose response, no enzyme. shares compounds with KLK7 zymogen act. EDANS-DABCYL peptide fluorescence interference. EC50, µM. hit rate 20% among 250. AID 720493;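 active = compounds that raise the fluorescence signal in this interference counterscreen, with EC50 at or below 10 µM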;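 also: intact quenched peptide substrate alone read at 355 nm excitation and 520 nm emission; signal is fluorescence gain from T0 to T4 after four hours at room temperature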
An asterisk follows results filed as active; i = inactive; x = not tested or not shown.

SMILES	GRIN3A LBD mod	ADAM10 inh	AHR act	KLK7 zymogen act	ADAM17 inh	rCAG RNA binder	proKLK7 act conf	EDANS-DABCYL int	others
CC1=C(C(=O)OCC2CCCO2)C(c2ccncc2)C2=C(CC(C)(C)CC2=O)N1 (centres undefined)	-1	-487	6	13*	-163	-4	21*	29*
CCCOc1ccc2cc(-c3ccccn3)c(=O)oc2c1	-1	i	-13	25*	i	-3	55*	67*
COc1cccc2c(=O)cn[nH]c12	3	i	1	84*	-412	2	66*	64*
CCCCN(CC)CCNC(=O)c1cc2c(=O)[nH]c3ccc(C)cc3c2s1	-4	i	6	16*	-330	20	-47	-54
O=C(COC(=O)c1cc(Cl)ccc1O)Nc1cc(C(F)(F)F)ccc1N1CCOCC1	0	-54	-1	16*	-11	4	23*	22*
CN(C)c1ccc(C2Nc3ccccc3C(=O)N2NS(C)(=O)=O)cc1 (centres undefined)	-1	-366	x	22*	-130	-2	5	5.9*
COc1ccccc1NC(=O)c1ccc(NC(=O)c2ccco2)cc1	-4	-7	6	0	-4	-1	x	x
CCc1nnc(NS(=O)(=O)c2ccc(NC(=O)c3ccccc3)cc2)s1	2	-8	-3	0	-4	9	x	x
CCOC(=O)NN1C(=O)c2ccccc2NC1C (centres undefined)	-1	i	0	13*	-325	0	25*	28*
O=C(Nc1ccc(F)cc1F)c1cc(Cl)sc1Cl	2	-2	0	0	-2	0	x	x
Cc1ccc(-c2cc(C#N)c3n(c2=O)CCC3)cc1	x	-106	x	1	-31	2	x	x
O=C(NCc1cccnc1)c1cccn2c(=O)c3sccc3nc12	1	-271	21	19*	-76	0	67*	74*
Nc1ccc2c(C(F)(F)F)cc(=O)oc2c1	4	i	7	36*	i	0	88*	86*
CCOC(=O)c1ccccc1S(=O)(=O)N1CCN(c2nc(-c3cccs3)nc3ccccc23)CC1	x	0	x	x	-2	x	x	x
Cc1nn2c3ccccc3n(CCN3CCCCC3)c2nc1=O	-1	-275	27	55*	-83	-2	8	12*
Cc1ccc(NC(=O)CN2C(=O)S/C(=C\c3cc(C)n(C)c3C)C2=O)cc1	4	-2	-1	20*	-1	13	7	0
O=C(CNC(=O)c1cccc(F)c1)N/N=C/c1cc(Br)ccc1OCc1ccccc1	6	8	12	0	4	13	x	x
CC/C(=N\NC(=O)CCC(=O)NCc1ccccc1)c1ccc(O)cc1	-4	12	7	0	-2	2	x	x
CCCN1CCN(C(=O)c2oc3ccccc3c2NC(=O)C2CC2)CC1	-1	-11	-2	0	-4	-5	x	x
OC1c2cc(Cl)cc(Cl)c2N=C2CCCN21 (centres undefined)	x	-441	x	15*	-122	1	18*	11*	EDANS interf=i
Cc1coc2c1c(C)cc1oc(=O)c(CC(=O)NCCCCCC(=O)O)c(C)c12	-2	i	2	18*	-355	9	34*	28*	EDANS interf=>70
Cc1ccc(/C=N/Nc2ccc(C(=O)O)cc2)s1	2	-20	-9	2	-4	24	x	x
COc1ccc2c3c([nH]c2c1)[C@]1(CCNC=O)Nc2ccccc2C1=NCC3	x	-21	x	x	-7	x	x	x
Cc1cc(C)c(C#N)c(SCC(=O)CC(=O)OC(C)C)n1	-3	-135	7	45*	-32	-1	72*	69*
O=C(NCCCc1ccccc1)[C@H](Cc1ccccc1)NC1(C(=O)NCCc2c[nH]c3ccccc23)CCOCC1	x	15	x	x	5	x	x	x
SMILES	GRIN3A LBD mod	ADAM10 inh	AHR act	KLK7 zymogen act	ADAM17 inh	rCAG RNA binder	proKLK7 act conf	EDANS-DABCYL int	others
Cc1ccc(NC(=O)c2cc(Cl)ccc2[N+](=O)[O-])cc1C	0	-3	10	0	0	0	x	x
COc1cc(C)c(NC(=S)Nc2cccc(Cl)c2C)cc1OC	2	-5	8	0	-1	3	x	x
CC(=O)Oc1cccc(-c2nc3ccccc3c(=O)o2)c1	-1	-1	0	0	-1	4	x	x
CCCCCCn1c(-c2ccc(Cl)cc2Cl)csc1=Nc1ccccc1	x	0	x	0	1	3	x	x
O=C(CSc1cccc[n+]1[O-])NN(c1ccccc1)c1ccccc1	0	-5	3	-1	1	-1	x	x
COC(=O)C1=C(C)N(C)C(=NCc2ccccc2)NC1c1ccccc1C(F)(F)F (centres undefined)	x	-4	x	0	-5	5	x	x
COc1cc(OC)cc(C(=O)Nc2cc(-c3cn4cccnc4n3)ccc2C)c1	0	i	13	14*	i	8	-92	-83
Nc1nnnn1CC(=O)N/N=C/c1ccccn1	4	2	0	1	1	1	x	x
Cc1cc(N2CCCC2)nc2ccc(NC(=S)NCCCOC(C)C)cc12	0	i	6	16*	-195	-1	14*	12*	EDANS interf=>70
Cc1oc2c(CN3CCC(C)CC3)c(O)ccc2c(=O)c1-c1ccccc1	-2	i	1	37*	i	-4	40*	45*
CC(=O)N1CCC2(CC1)CC(=O)c1cc(OCC(=O)NCc3ccc(C)cc3)ccc1O2	-1	i	10	35*	-437	-8	26*	46*
Cc1cnc(NC(=O)/C=C/c2ccc(Br)o2)s1	1	-1	10	0	-5	0	x	x
CCc1cc(C(=O)N2CCN(c3ncc(C(F)(F)F)cc3Cl)CC2)sc1C	-4	7	0	0	1	-3	x	x
CC(=O)n1cc(/C=N/NC(=O)c2ccccc2Cl)c2ccccc21	-2	x	44	x	x	x	x	x
CCCCc1cc(=O)oc2c(CN(CC)CC)c(O)c(Cl)cc12	0	i	2	63*	i	0	70*	71*
